# Screens from PubChem.
# D2 PAM-1: positive allosteric modulators of human D2 dopamine receptor; P14416; DiscoveRx D2 beta-arrestin cells, luminescence, 90 min; 100% = 57 uM dopamine signal; potentiation, % (test concentration not listed); 360,000 compounds, 0.23% hits; AID 624464; in the data active means potentiation above about 50%; inconclusive means mostly about 30% to 49%
# Target sequence (P14416 whole entry, looked up): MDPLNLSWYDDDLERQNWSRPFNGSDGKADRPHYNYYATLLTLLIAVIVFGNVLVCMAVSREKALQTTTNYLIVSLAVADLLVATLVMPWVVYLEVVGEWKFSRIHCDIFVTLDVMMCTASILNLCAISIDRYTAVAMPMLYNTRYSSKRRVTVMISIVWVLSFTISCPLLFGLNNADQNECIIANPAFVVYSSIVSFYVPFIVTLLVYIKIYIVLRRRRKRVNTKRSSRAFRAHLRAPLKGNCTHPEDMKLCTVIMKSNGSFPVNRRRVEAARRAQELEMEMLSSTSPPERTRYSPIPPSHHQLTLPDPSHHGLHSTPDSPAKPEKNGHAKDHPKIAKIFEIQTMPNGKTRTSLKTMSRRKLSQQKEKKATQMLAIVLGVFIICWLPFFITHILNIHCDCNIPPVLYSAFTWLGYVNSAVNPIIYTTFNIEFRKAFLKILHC
#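 D2 cells co-treated with compound plus 50 nM dopamine (EC20) for 90 min at 37 deg C to detect potentiation. Beta-arrestin recruitment was read as enzyme-fragment luminescence after 1 h at ambient temperature. Full response was set by 57 uM dopamine.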
# D2 PAM-2: D2 dopamine receptor (human) potentiation | AID 485347 | P14416 | potentiation, % at 10 µM | 340,000 compounds, 0.34% hits | HEK293 T-REx D2, calcium flux, EC20 dopamine potentiation;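 active means potentiation over 3 SD above the plate norm, cut at about 30% in these data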
#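 Using a no-wash calcium dye in inducible, force-coupled HEK293 Trex cells expressing D2, we tracked fluorescence each second for 180 s after compound, then for 180 s after EC20 dopamine to detect augmented signalling.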
# D2 ag-1: agonists of human D2 dopamine receptor; 340,000 compounds, 0.53% hits; HEK293 T-REx D2 cells, calcium flux agonist mode; P14416; activation, % at 2 µM;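 active means activation over 3 SD above normal in the single-dose calcium agonist read, cut at about 30% in these data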
#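 Agonism is scored from calcium flux in a force-coupled, inducible HEK293 cell line expressing D2, read kinetically for 180 s after compound addition against dopamine controls.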
# D2 antagonist: antagonists of human D2 dopamine receptor; P14416; HEK293 TREx D2 cells, calcium flux, dopamine EC80; inhibition, % at 10 µM; 340,000 compounds, 2% hits; AID 485344; in the data active means inhibition above about 30%; inactive means below that, where a call was filed
#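 Compounds are added to dye-loaded, induced HEK293 T-REx cells coupled to calcium release via D2; after a 3 min kinetic read an EC80 dopamine stimulus is given and fluorescence is recorded for 3 more min.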
# D2 ag-2: activates the human D2 dopamine receptor. activation, % (no concentration beside the values). P14416. 360,000 compounds, 0.084% hits. DiscoveRx PathHunter D2 beta-arrestin, luminescence, 90 min; 100% = 57 uM dopamine signal; in the data active means activation above about 40%; inconclusive means between about 15% and that limit
#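 DiscoveRx PathHunter D2 beta-arrestin cells (2,100/well) attached overnight, then compound-stimulated 90 min at 37 C in HBSS/10 mM HEPES/0.1% Tween-20 buffer; beta-galactosidase complementation read by luminescence after 1 h at ambient temperature. Dopamine 57 uM final (EC100) as control.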
# Numbers stand for hits; - = inactive; ? = inconclusive; . = not tested or not shown. An excerpt weighted towards active compounds, which were near 2.4% of everything screened.
SMILES,D2 PAM-1,D2 PAM-2,D2 ag-1,D2 antagonist,D2 ag-2
COc1cccc(-c2nnc3n(Cc4ccccc4Cl)c(=O)c4ccccc4n23)c1O,.,-,-,.,.
Cc1ccc(-c2nc3ccccc3c(=O)n2O)cc1,-,-,-,-,-
O=C(c1ccc2c(c1)N(Cc1cccc(Cl)c1)C(=O)c1ccccc1S2(=O)=O)N1CCN(Cc2ccccc2)CC1,.,-,.,.,.
COc1ccccc1OCCC(=O)OCC(=O)Nc1ccc(Br)cc1,-,-,-,91,-
O=C1CCCc2c1[nH]c1ccc(CN3CCCCC3)cc21,-,-,-,51,-
O=C(Nc1ccccc1)N(Cc1cccc(Cl)c1)c1ccccn1,.,-,-,.,.
CCOC(=O)C1(C)CCCN(C(=O)c2ccc3ccccc3c2)C1 (configuration not stated),-,.,.,.,-
CN1\C(=C/C=C/C=C/C=[N+](C)C)C(C)(C)c2ccccc21,-,-,47,63,-
Cc1ccc(C(=O)O/N=C/c2c(Cl)n(C)c3ccccc23)cc1,-,-,-,-,-
CCc1ccc(OCC(=O)N/N=C(\C)c2ccc(O)cc2O)cc1,-,-,-,45,-
CSc1c(CC(=O)Nc2ccccc2Cl)n(Cc2ccccc2)c2ccccc12,-,-,-,-,-
O=C(Cc1ccc(NC(=O)N2CCCCc3ccccc32)cc1)NCc1cccc(Br)c1,.,-,-,.,.
CCOC(=O)C1(CCc2ccccc2)CCN(Cc2c(O)cccc2OC)CC1,-,-,-,37,-
COc1ccc(CNC(=O)CN(C(=O)c2snc(C(N)=O)c2N)c2ccc(OC)c(OC)c2)cc1,-,-,-,31,-
O=[N+]([O-])c1nn(-c2ccc3c(c2)OCCO3)n(O)c1=Nc1ccc(Cl)cc1,51.0,-,-,-,-
CCCCOC(=O)c1ccc(NC(C)=O)cc1,-,-,-,-,-
Cc1ccc(NC2=C/C(=N/S(=O)(=O)c3cccs3)c3ccccc3C2=O)cc1,58,-,-,-,-
Cc1cc(N2CCCCC2)nc(N)n1,-,-,69,60,-
CC1CCCCC1NC(=O)CSc1nc2ccccc2[nH]1 (configuration not stated),-,37,-,-,-
COc1ccccc1N1CCN(C(=O)C2CCN(S(=O)(=O)c3ccc4c(c3)CC(C)N4C(C)=O)CC2)CC1 (configuration not stated),-,-,-,-,-
Cc1cnn(C(=O)c2cc(-c3ccccc3)nc3ccccc23)c1,-,-,-,55,-
Cc1cccc(NC(=O)C2CCCN(S(=O)(=O)c3cccc4nonc34)C2)c1C (configuration not stated),.,-,-,.,.
CCCCN1CCC(COC(=O)c2cc(Cl)c(N)c3c2OCCO3)CC1,-,-,-,64.1,-
Cc1c(NC(=O)COc2ccc3ccccc3c2)c(=O)n(-c2ccccc2)n1C,-,35,-,-,-
COc1ccc2c(c1)c1c(c(=O)n(Cc3ccccc3)c(=O)n1Cc1ccccc1Cl)n2C,.,-,-,.,.
SMILES,D2 PAM-1,D2 PAM-2,D2 ag-1,D2 antagonist,D2 ag-2
Cc1cc(C)c(C#N)c(SCc2cn3ccccc3n2)n1,-,-,-,-,-
CCOc1ccc(N=C2NC(=O)C(CC(=O)Nc3ccccc3)S2)cc1 (configuration not stated),-,39,-,-,-
Cc1cc(C)cc(N2C(=O)CS(=O)(=O)C23C(=O)N(C)c2ccccc23)c1 (configuration not stated),.,-,-,.,.
COc1ccc(OCC(O)CNC(=O)Nc2cc(C)cc(C)c2)cc1 (configuration not stated),-,-,-,30.1,-
COCCn1c(SCC(=O)Nc2cccnc2Cl)nc2ccccc21,-,.,.,.,-
COc1cc(O)c2c(c1)OC(C)(C)CC2=O,-,.,-,-,-
CCOC1=C2[C@@H](CN(S(=O)(=O)c3ccc(C)cc3)[C@H]2c2ccccc2)[C@H]2C(=O)N(Cc3ccccc3)C(=O)[C@H]2C1,-,.,.,.,-
Cn1c(NCC(O)c2ccccc2)nc2c1c(=O)n(Cc1ccc(Cl)c(Cl)c1)c(=O)n2C (configuration not stated),54,.,.,.,-
COc1cccc2sc(N(Cc3cccnc3)C(=O)c3ccc4c(c3)OCCO4)nc12,.,-,-,.,.
CCOc1ccc(N2CC(C(=O)Nc3ccc(S(=O)(=O)Nc4nccs4)cc3)CC2=O)cc1 (configuration not stated),-,-,-,32,-
COc1ccc(C(C)(C)C)cc1NC(=O)c1c(C)noc1C,-,-,-,-,-
Cc1ccc(/C=N/c2sc3c(c2C#N)CCC3)o1,-,-,-,-,-
